Screening data as filed in PubChem.
Pf growth 96h = P. falciparum growth inhibition at 96 hours; P. falciparum luciferase reporter growth, 96 h; Potency, µM (titrated, usually from 28.7 µM), for inactives: at the highest dose activity change, negative = inhibition, usual class: inhibitors; 320,000 tested, 6.9% active; AID 504834; active means well fitted inhibition curve with a large enough effect; inconclusive means small, poorly fitted or top-dose-only effect, or another doubt; inactive means no such curve, though single readings can be large or run the other way; further: potency means the concentration at half of the fitted maximal effect; on the % scale 0 is the no-effect control and ±100 the full control effect
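Parasite growth measured via integrated firefly luciferase reporter in P. falciparum. Infected erythrocytes at 2% hematocrit, 0.05% parasitemia final were treated 96 hours at 37 C under 5% CO2, and luminescence was read.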
NS1 function inh = inhibitors of influenza NS1 protein function; Potency, µM (series often up to 46.1 µM), for inactives: at the highest dose activity, positive = more growth; 270,000 tested, 0.4% active; further: potency means the concentration at half of the fitted maximal effect; actives are rising curves; nearly all actives have a fitted effect of over 50% in size
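Read-out: OD600 growth recovery of NS1-expressing budding yeast. Cells grown overnight at 30C in -URA glucose medium, washed, resuspended and diluted 1:100 in 2% galactose assay medium, pH 6.0. Same strain lacking NS1 served as positive control.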
SARS PLP yeast = SARS-CoV PLP inhibition in yeast; 330,000 tested, 0.19% active; Potency, µM (highest dose often 32.9 µM), for inactives: at the highest dose activity, positive = growth rescue, most hits filed as activators; AID 485353; S. cerevisiae expressing SARS-CoV PLpro, growth rescue; further: potency means the concentration at half of the fitted maximal effect; 0% is about no effect; nearly all actives have a fitted effect of over 55% in size
Shiga inhibitor = blocks Shiga toxin action in Vero cells; Vero cells, Shiga toxin protein synthesis inhibition reporter; inhibition, % at 38.7 µM; 290,000 tested, 9.2% active; AID 2315; in the data active means inhibition mostly above about 28%, no sharp cut-off; inactive means mostly below about 43%; further: 0% is about no effect
CHX counter = counter-screen hit for Shiga toxin inhibitors, cycloheximide. cell reporter, cycloheximide protein synthesis inhibition counterscreen. max response, %. 300,000 tested, 12% active. AID 2314; in the data active means max response mostly above about 13%, no sharp cut-off; inactive means mostly below about 14%; further: read at 38.3 µM for the half of the compounds with a filed dose; 0% is about no effect
Pf growth 48h = P. falciparum growth inhibition at 48 hours (one generation) | 310,000 tested, 5.9% active | P. falciparum luciferase growth in erythrocytes, 48 h | Potency, µM (titrated, usually from 28.7 µM), for the others: at the top dose activity change, negative = inhibition, actives largely listed as inhibitors; active means well fitted inhibition curve with a large enough effect; inconclusive means small, poorly fitted or top-dose-only effect, or another doubt; inactive means no such curve, though single readings can be large or run the other way; further: potency means the concentration at half of the fitted maximal effect; on the % scale 0 is the no-effect control and ±100 the full control effect
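Growth was read as firefly luciferase luminescence after a 48 h, 37 C, 5% CO2 exposure of compounds to reporter-bearing P. falciparum cultures (0.1% parasitemia, 2% hematocrit final) in Albumax-supplemented RPMI 1640.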
* = called active by the depositor; ? = inconclusive; nt = not tested or not shown; [ ] = dose if it differs, or a comment. A selection: hits, their analogues and other compounds. The true share with any hit is near 21%. Unless noted, the call rests on the fitted dose curve.

SMILES	Pf growth 96h	NS1 function inh	SARS PLP yeast	Shiga inhibitor	CHX counter	Pf growth 48h
Cc1ccc2c(c1)S/C(=C/c1ccc[n+](CCO)c1)N2C	4%	nt	1%	-10	-5	?
Cc1ccc2cc(C#N)c(N3CCN(C(=O)c4ccccc4)CC3)nc2c1	?	-4%	-13%	-19	-6	?
CCCCCC/C=N/Nc1nnc(Cc2ccccc2)c(=O)[nH]1	19%	4%	2%	18	-4	nt
COC(CN1C(=O)C(O)=C(C(C)=O)C1c1ccccn1)OC (stereo not drawn)	-2%	13%	2%	21	-4	19%
O=C(CCc1c[nH]c2ccccc12)NCc1ccncc1	4%	24%	3%	-4	-6	9%
CC(=O)N1c2ccc(S(=O)(=O)NCC3CCC(C(=O)N4CCCC(C)C4)CC3)cc2CC1C (stereo not drawn)	1.2µM*	12%	1%	-5	-2	?
CC(/C=N/NC(=O)Cc1cccn1C)=C\c1ccccc1	-10%	4%	10%	74*	20*	54%
C/C=C\C=C\C(=O)Nc1cccc(C2=NOC3(C2)C[C@@H](C(N)=O)N(C(=O)C(c2ccccc2)c2ccccc2)C3)c1 (stereo partly drawn)	?	3%	0%	0	-6	?
Cc1ccc(CSc2nnc(-c3cccc4ccccc34)o2)cc1	nt	nt	-4%	nt	nt	nt
Cc1cccc2cc(C(c3nnnn3Cc3ccc4c(c3)OCO4)N3CCCC3)c(=O)[nH]c12 (stereo not drawn)	?	?	1%	48	-1	7.4µM*
OCC[C@@H]1C[C@H](O)[C@@H](O)[C@@]2(OCCCc3ccccc32)O1	-5%	-1%	-12%	-8	-2	5%
CCOc1cc(NC(=O)c2ccco2)c(OCC)cc1NC(=O)Cc1cccc(OC)c1	1%	-9%	-8%	-4	-4	4.7µM*
Cc1cc2c(s1)c1c(C)nn(Cc3ccccc3F)c(=O)c1n2C	8%	nt	5µM*	nt	nt	?
Cc1cccc(COCC(Cc2ccccc2)N2CCN(C(=O)c3cccc(Cl)c3)CCC2=O)c1 (stereo not drawn)	12µM*	-20%	10%	-17	-3	?
Cc1nc(NC(C)c2ccccc2)c2oc3ccccc3c2n1 (stereo not drawn)	?	-151%	-26%	10	-1	?
O=C(Nc1ccc(Br)cc1)c1cc(-c2ccc3c(c2)OCO3)on1	?	-4%	-3%	33	13*	38%
Cc1ccc(CNC(=O)c2ccc(NC(=O)C3=CSCCO3)cc2)cc1	-16%	7%	8%	28*	15	14%
CCOC(=O)c1ccc(NC(=S)Nc2cccc(N)n2)cc1	-89%	-4%	0%	81*	50*	?
O=C(CSc1nc2c(oc3ccccc32)c(=O)n1CC1CCCO1)NCc1ccccc1 (stereo not drawn)	-1%	nt	-11%	nt	nt	-35%
Cc1cc(C)c(NC(=O)CCCC(=O)O)c(Cl)c1	nt	7%	-9%	-6	-1	-6%
Cc1cccc(NC(=O)CCSc2ccccc2)c1C	-5%	1%	0%	19	12*	15%
Clc1ccc(OCc2nn3c(C4CCCCC4)nnc3s2)c(Cl)c1	28%	-77%	-8%	-2	-1	43%
CN1CCN(C2=C(NS(=O)(=O)c3ccccc3)C(=O)c3ccccc3C2=O)CC1	?	6%	5%	11	14	4.1µM*
CS(=O)(=O)c1ccc2nc(NC(=O)C3CCCO3)sc2c1 (stereo not drawn)	-4%	4%	0%	32	1	19%
CC(C)=CC(=O)OCc1cc([N+](=O)[O-])cc2c1OCOC2	132%	nt	-3%	88*	65*	90%
SMILES	Pf growth 96h	NS1 function inh	SARS PLP yeast	Shiga inhibitor	CHX counter	Pf growth 48h
O=S(=O)(NCCCN1CCN(c2ccccc2F)CC1)c1cccc2cccnc12	?	-7%	6%	-7	-6	nt
COc1ccc(NC(=O)CSc2nnc(Cn3cnc4ccccc43)n2C)cc1	2.3µM*	5%	-5%	-4	-3	-14%
Cc1ccc(C(=O)N/C(=C\c2cn(S(=O)(=O)N(C)C)c3ccccc23)C(=O)NCCN2CCOCC2)cc1	?	-9%	-3%	9	0	?
Cc1[nH]n(-c2ccccc2)c(=O)c1N=Nc1c(O)cc(S(=O)(=O)N(C)C)c2ccccc12	4.1µM*	nt	4%	nt	nt	3.3µM*
Cc1cc(-n2c(SCC(=O)NCCC3=CCCCC3)nc3n[nH]c(C)c3c2=N)ccc1Cl	4.7µM*	0%	-1%	-3	19	?
CCCCN1C(=O)C(O)=C(C(C)=O)C1c1ccccc1[N+](=O)[O-] (stereo not drawn)	-1%	3%	-1%	-10	4	24%
CCCc1cc(=O)oc2c3c(c(Cl)cc12)OCN(CCCO)C3	30%	6%	3%	-7	1	22%
O=C(CSc1nnc(-c2ccccc2)n1Cc1ccco1)Nc1ccc2c(c1)OCCO2	?	-14%	2%	48*	13	?
CCCCOCC1CN(c2ccccc2)C(=O)CS1 (stereo not drawn)	nt	?	1%	-11	-2	3%
CCSC(N)=Nc1ccc(C(F)(F)F)cc1	nt	-31%	nt	nt	nt	nt
CCn1cnc2cc(NCc3ccc(C)cc3)ccc21	10%	-19%	-1%	90*	60*	173%
COc1ccc2nc(N3C(=O)/C(=C/c4ccccc4)NC3=S)sc2c1	0.83µM*	17%	-4%	16	3	?
COc1ccc2c(c1)C=C([C@@H]1C[C@H]3CN(c4ccccc4)C(=O)[C@]34CCCN14)CO2	?	-1%	-2%	2	-1	1.5µM*
CCN(CC)S(=O)(=O)c1cccc(-c2nnc(SCC(=O)NC3CCCCCCC3)n2N)c1	nt	-1%	5%	-4	-1	-11%
COc1ccc(-n2nc(C(=O)NCCCN3CCOCC3)c3ccccc3c2=O)c(OC)c1	-7%	-6%	-14%	-3	-3	-5%
CCn1c(/C=C/c2ccccc2Cl)nc2ccccc2c1=O	1.7µM*	-32%	-3%	74*	30*	1.9µM*
COc1ccc(C(=O)Nc2ccc(Nc3ccccc3)cc2)cc1[N+](=O)[O-]	-7%	-8%	-11%	-5	-4	10%
CN(C)c1nc(NCc2ccccc2)nc(N/N=C/c2ccc(Br)cc2)n1	?	7%	-1%	2	-6	13µM*
CC(CCCCC(=O)Nc1ccc(C(F)(F)F)cc1)NCCc1cnc[nH]1 (stereo not drawn)	nt	nt	1%	-5	6	nt
Cc1ccc(CSc2nc3c(c(=O)[nH]c(=O)n3C)n2CCC(C)C)cc1	2.9µM*	5%	5%	10	-5	nt
COc1ccc(OC)c(NC(=O)CSc2nnc(Cc3cccn3C)n2-c2ccc(F)cc2)c1	-13%	-16%	-11%	21	-3	13µM*
CC(C)(C)C(=O)/C(=C\c1ccc([N+](=O)[O-])cc1)n1cncn1	?	-38%	-89%	-20	-11	12µM*
Cc1ccc(N2CCCn3c2nc2c3c(=O)n(CC(=O)OCc3ccccc3)c(=O)n2C)cc1C	5.2µM*	?	2%	-6	-1	12µM*
